ssDAF-12 act: S. stercoralis DAF-12 activation, primary screen | HEK293 ssDAF-12/GRIP1 lit1-tk-luc reporter, luminescence; % of 3 µM dafachronic acid response | actives 1% (n = 370,000) | AID 652126 | activation, % at 6.8 µM;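 active = activation above the mean over all tested compounds plus 3 SD, cut at about 0.9% in these data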;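 note: 0% = DMSO-only wells and 100% = 3 µM delta7-dafachronic acid wells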
DAX1 inh-1: inhibitors of human orphan nuclear receptor DAX1 (NR0B1). HEK293 Gal4-DAX1 luciferase reporter, luminescence. inhibition, % at 6.75 µM. actives 0.99% (n = 340,000). AID 504766. P51843;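 active = inhibition above the mean over all tested compounds plus 3 SD, cut at about 4.2% in these data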;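 note: 0% = DAX1-transfected cells with DMSO and 100% = empty-vector control cells with DMSO; inhibition shows as a rise in luminescence from relieved DAX1 repression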
Target sequence (P51843 207-470 limits assumed): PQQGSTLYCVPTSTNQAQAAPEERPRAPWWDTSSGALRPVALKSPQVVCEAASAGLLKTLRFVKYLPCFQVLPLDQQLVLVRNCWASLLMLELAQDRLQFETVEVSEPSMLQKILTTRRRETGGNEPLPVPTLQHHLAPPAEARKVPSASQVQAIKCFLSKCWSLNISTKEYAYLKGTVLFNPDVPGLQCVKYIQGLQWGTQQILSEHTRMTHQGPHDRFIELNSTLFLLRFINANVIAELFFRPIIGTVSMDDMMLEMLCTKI
hcDAF-12 act: H. contortus DAF-12 activation, primary screen; actives 1.4% (n = 370,000); activation, % at 6.8 µM; HEK293 hcDAF-12 lit1-tk-luc reporter, luminescence; 0% DMSO, 100% Δ7-dafachronic acid; AID 652067;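 active = activation above the mean of all tested compounds plus 3 SD, cut at about 5.5% in these data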;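 note: 100% = response to 3 µM Δ7-dafachronic acid high control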
hgDAF-12 ag: agonists of H. glycines DAF-12 nuclear receptor. activation, % at 6.8 µM. AID 687014. HEK293 GAL4-hgDAF12 UAS-luciferase reporter, agonist luminescence; normalized to butyrate control. actives 1.8% (n = 370,000);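 active = activation above a cutoff set at the mean of all screened compounds plus 3 SD, cut at about 10% in these data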;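 note: 0% = DMSO wells and 100% = sodium butyrate wells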
DAX1 inh-2: blocks DAX1 repression of SF-1 activated StAR promoter; HEK293T StAR-luciferase reporter, SF-1/DAX-1 repression relief; inhibition, % at 6.8 µM; actives 1.1% (n = 370,000);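 active = inhibition above the mean over all tested compounds plus 3 SD, cut at about 3.6% in these data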;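 note: 0% = DAX-1 cells with DMSO and 100% = cells lacking DAX-1 with DMSO; higher inhibition means more luminescence from relief of DAX-1 repression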
DAX1 conf: confirmation of human DAX1 (NR0B1) inhibitors; inhibition, % at 6.8 µM; HEK293T StAR-promoter luciferase reporter, SF-1/DAX-1 repression; shares compounds with DAX1 inh-2; actives 87% (n = 2,400);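 active = inhibition above the average of every tested compound plus 3 SD, cut at about 3.8% in these data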;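 note: 0% = DAX-1 cells with DMSO and 100% = no DAX-1 control cells with DMSO; active compounds raise luminescence by relieving repression of the StAR reporter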
SF1 mutant ctr: counter-screen for DAX1 inhibitors: nonselective inhibitors with SF-1 AF2 mutant; shares compounds with DAX1 inh-2; HEK293 StAR-luciferase, luminescence; inhibition, % at 6.8 µM; actives 78% (n = 2,400); AID 652136;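 active = inhibition above the mean of all tested compounds plus 3 SD, cut at about 3% in these data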;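 note: 0% = DAX-1 transfected cells with DMSO and 100% = cells without DAX-1 with DMSO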
LXRb hcDAF ctr: LXR-beta agonism as hcDAF-12 counter-screen; HEK293 Gal4-LXR tk-luc reporter, luminescence, 24 h; normalized: DMSO 0%, positive control 100%; activation, % at 6.8 µM; shares compounds with hcDAF-12 act; 3,400 tested, under 10 active;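 active = mean percent activation of the reporter above a cutoff set as the average over tested compounds plus their standard deviation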
Target sequence (P55055 whole entry, looked up, the tested form may be a part): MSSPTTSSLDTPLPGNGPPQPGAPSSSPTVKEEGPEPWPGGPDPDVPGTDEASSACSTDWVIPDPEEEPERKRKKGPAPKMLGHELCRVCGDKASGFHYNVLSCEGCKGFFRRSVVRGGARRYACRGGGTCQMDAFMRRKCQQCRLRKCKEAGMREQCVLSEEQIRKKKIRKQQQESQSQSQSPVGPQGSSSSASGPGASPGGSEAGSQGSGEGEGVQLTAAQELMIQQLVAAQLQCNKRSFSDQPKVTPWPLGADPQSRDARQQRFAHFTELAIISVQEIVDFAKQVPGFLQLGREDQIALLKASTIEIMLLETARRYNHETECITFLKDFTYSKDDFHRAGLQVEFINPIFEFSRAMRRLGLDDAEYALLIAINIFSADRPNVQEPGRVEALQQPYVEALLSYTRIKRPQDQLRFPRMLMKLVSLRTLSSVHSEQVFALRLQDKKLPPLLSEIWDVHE
hcDAF12 ag: confirmation of H. contortus DAF-12 agonists | shares compounds with hcDAF-12 act | HEK293 hcDAF-12 lit1-tk-luc reporter, luminescence; % of Δ7-dafachronic acid response | activation, % at 6.8 µM | actives 61% (n = 3,400) | AID 743032;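 active = mean activation across triplicate tests above the threshold derived from the earlier primary screen, cut at about 5.5% in these data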;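 note: 0% = DMSO only wells and 100% = 3 µM Δ7-dafachronic acid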
hgDAF12 ag: hgDAF-12 agonism, confirmation assay; activation, % at 6.8 µM; HEK293 GAL4-hgDAF12 luciferase reporter, agonist mode; percent of butyrate response; actives 80% (n = 3,300); shares compounds with hgDAF-12 ag;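 active = mean activation over triplicate wells above the hit cutoff derived from the earlier primary screen, cut at about 11% in these data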;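 note: 0% = DMSO low control and 100% = 2 mM sodium butyrate high control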
LXRb DAF12 ctr: counter-screen for DAF-12 agonists: agonists of human LXR-beta; HEK293 Gal4-LXR luciferase reporter, 24 h; shares compounds with hgDAF-12 ag; 3,300 tested, under 10 active; activation, % at 6.8 µM;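 active = mean activation of the triplicate above a set limit carried over from the primary screen, none filed active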
Starred values were filed as active, the others as inactive; . = not tested or not shown. A selection: hits, their analogues and other compounds. The true share with any hit is near 4.1%.

SMILES | ssDAF-12 act | DAX1 inh-1 | hcDAF-12 act | hgDAF-12 ag | DAX1 inh-2 | DAX1 conf | SF1 mutant ctr | LXRb hcDAF ctr | hcDAF12 ag | hgDAF12 ag | LXRb DAF12 ctr
C/C(=N\NC(=O)c1cccc(F)c1)c1ccc(NC(=O)Cc2ccccc2)cc1 | 0 | -1 | 6.4* | 14* | 7.0* | 1 | 2 | . | . | 6 | 0
CCNC(=S)NNC(=O)c1cc(-c2ccc(OC)cc2)nc2ccccc12 | 1 | -3 | 5 | 18* | 5.5* | 15* | 8.8* | . | . | 18* | 1
O=C(/C=C/c1ccc(Cl)cc1)Nc1nccs1 | 1 | 0 | 8.6* | 24* | 11* | 18* | 10* | 2 | 7.7* | 20* | 1
CSc1ccc(/C=N/Nc2ccc(Cl)c(C(=O)O)c2)cc1 | 0 | 1 | 5 | 14* | 6.7* | 17* | 5.9* | . | . | 29* | 1
COC(=O)[C@]12C[C@H](CC(=O)NCc3cccs3)C(=O)N(Cc3ccc(Cl)cc3Cl)C1=C[C@H](C(C)(C)C)O[C@@H]2C | -1 | . | -1 | 0 | -2 | . | . | . | . | . | .
CC#CCN1c2ccccc2[C@]23C[C@@H](C(=O)OC)N=C2NC(C(=O)OC)=C(C(=O)OC)[C@H]13 | -1 | 1 | -2 | 1 | 0 | . | . | . | . | . | .
c1ccc(Nc2nc(-c3cccnc3)cs2)nc1 | 0 | 1 | 10* | 18* | 5.8* | 7.5* | 6.3* | 2 | 8.1* | 20* | 1
COc1ccc(C2=Nc3ccccc3N(C(=O)c3ccc4ncccc4c3)C2C(=O)NC(C)(C)C)cc1 (stereo not given) | 1.3* | . | 11* | 23* | 5.5* | 11* | 5.8* | 1 | 12* | 15* | 1
Cc1cccn2c(=O)c(/C=C(\C#N)S(=O)(=O)c3ccccc3)c(Oc3ccc(Cl)cc3)nc12 | -1 | 0 | -1 | 1 | 0 | . | . | . | . | . | .
O=C(NC1=NCCS1)c1sc2ccccc2c1Cl | 1.1* | 1 | 11* | 21* | 4.7* | 12* | 7.4* | 1 | 9.7* | 15* | 1
NS(=O)(=O)c1ccc(Nc2nc(-c3ccc(F)cc3)cs2)cc1 | -2 | . | -2 | 1 | -1 | . | . | . | . | . | .
c1cc(-c2cccs2)nc(-c2cccs2)c1 | 0 | 2 | -2 | -3 | 0 | . | . | . | . | . | .
CCCCN1C(=O)C(O)=C(C(C)=O)C1c1ccccc1 (stereo not given) | . | -1 | . | . | . | . | . | . | . | . | .
CCCC(=O)Nc1ccc(-c2nc3cc(C)c(C)cc3o2)cc1 | 1.6* | 2 | 5 | 13* | 5.5* | 14* | 8.7* | . | . | 16* | 1
CCN(CC(=O)Nc1ccccc1C(F)(F)F)CC(=O)c1[nH]c(C)c(C(C)=O)c1C | -2 | -1 | -1 | -1 | -1 | . | . | . | . | . | .
CCOC(=O)C(=C1Nc2ccccc2N1)n1c(-c2cccnc2)nc2ccccc21 | 0 | . | 3 | 15* | 5.1* | 7.7* | 4.4* | . | . | 13* | 1
Clc1nc2ccccc2nc1-c1ccccc1 | -2 | 1 | -1 | 0 | 0 | . | . | . | . | . | .
COCCCNC(=O)c1oc(=O)c2ccccc2c1-c1ccc(C)cc1 | -1 | . | -2 | 2 | 0 | . | . | . | . | . | .
Cc1ccc(NC(=O)CSc2nccn2Cc2ccco2)c(C)c1 | 0 | 0 | 7.2* | 14* | 6.3* | 7.8* | 3.2* | 1 | 7.0* | 14* | 1
CCn1nc(C)c(/C=N/NC(=O)c2ccoc2C)c1C | 0 | 3 | 2 | 9 | 3 | . | . | . | . | . | .
O=S1(=O)CC2c3ccccc3CN2CN1Cc1ccc(F)cc1 (stereo not given) | 0 | . | 0 | 0 | 0 | . | . | . | . | . | .
COc1ccc2c(=O)c(-c3ccccc3)coc2c1 | 0 | 2 | 6.8* | 21* | 6.2* | 12* | 8.2* | 1 | 5 | 17* | 1
NC(=O)C1CC(=O)N(c2ccc(OCc3ccc(Cl)c(Cl)c3)cc2)C1 (stereo not given) | 1 | 4.5* | 5.8* | 25* | 10* | 15* | 9.3* | . | . | 16* | 1
O=C(Nc1nc2ccccc2[nH]1)c1cc2ccccc2o1 | 1 | 0 | 14* | 21* | 8.0* | 9.4* | 7.6* | 1 | 9.1* | 19* | 1
O=c1c2cc(Cl)ccc2nc(-c2ccccc2)n1O | -1 | 0 | -1 | 2 | 0 | . | . | . | . | . | .
SMILES | ssDAF-12 act | DAX1 inh-1 | hcDAF-12 act | hgDAF-12 ag | DAX1 inh-2 | DAX1 conf | SF1 mutant ctr | LXRb hcDAF ctr | hcDAF12 ag | hgDAF12 ag | LXRb DAF12 ctr
Cc1ccccc1C(=O)Nc1nnc(-c2ccco2)s1 | 1.1* | -1 | 9.4* | 16* | 5.2* | 9.0* | 4.1* | 1 | 8.2* | 12* | 1
N#Cc1ccc(S(=O)(=O)N2CCN(CC(=O)NCC3(N4CCOCC4)CCCCC3)CC2)cc1 | -1 | 0 | 1 | -1 | 0 | . | . | . | . | . | .
COc1cc(N)c(Cl)cc1NC(=O)c1ccccc1 | -1 | 1 | 0 | 3 | 1 | . | . | . | . | . | .
Cc1ccc2nc(-c3ccc(NC(=O)CSCC(=O)O)cc3)sc2c1 | 1 | 4 | 7.0* | 24* | 4.8* | 15* | 8.8* | 1 | 5.8* | 18* | 1
O=C(/C=C/c1ccccc1Cl)Nc1cccc(O)c1 | 0 | -1 | 10* | 24* | 5.8* | 17* | 11* | 2 | 6.5* | 20* | 1
COc1ccc(-c2nnc(SCC(C)C)o2)cc1 | 1 | 3 | 4 | 23* | 4.8* | 8.2* | 3.4* | . | . | 22* | 1
O=C1C(c2cc(=O)c3ccccc3[nH]2)=C(O)c2ccccc21 | 1.6* | 3 | 10* | 21* | 4.6* | 16* | 8.0* | 1 | 8.1* | 18* | 1
CCCCCc1nnc(NC(=O)C2=COCCO2)s1 | 1.9* | 3 | 9.0* | 20* | 11* | 10* | 5.0* | 1 | 8.0* | 14* | 1
O=C(c1cc(-c2ccc(F)cc2)on1)N1CCCc2ccccc21 | -1 | -1 | 0 | 5 | 0 | . | . | . | . | . | .
Nc1cc2ccccc2cc1NS(=O)(=O)N1CCCCC1 | 0 | . | 1 | -1 | 0 | . | . | . | . | . | .
